Results filed as inconclusive are left out. A number with no mark means an inactive call. Activity calls are given as the source filed them. Calls come from the whole dose curve; as a rule, active = well fitted inhibition curve with a large enough effect; inconclusive = small, poorly fitted or top-dose-only effect; inactive = flat fitted curve, though single readings scatter.
Experiment: P-glycoprotein substrates identified in KB-8-5-11 adenocarcinoma cell line, qHTS therapeutic library screen (AID 1346987); note: nearly all actives have a fitted effect of over 65% in size
Settings: KB-8-5-11 (P-gp overexpressing) viability, CellTiter-Glo, 72 h; series mostly up to 44.5 µM; activity change, negative = cytotoxicity: at the top concentration
In short: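 In this qHTS, P-gp-rich KB-8-5-11 cells received library compounds across a concentration range. Viability was quantified by luminescence after 72 h at 37 degree C.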
For `CC(C)CNCc1ccc(-c2ccccc2S(=O)(=O)N2CCCC2)cc1`, the “activity change, negative = cytotoxicity” value was -23%.
With `CC(O)/C=C/C1C(C)C(O[C@@H]2O[C@H](CO)[C@@H](O)[C@H](O)[C@H]2O)C(O)CC1(C)C` (some centres undefined) the “activity change, negative = cytotoxicity” value was -1.17%.
For `C[C@@H]1CN(Cc2ccccc2)C[C@H]1c1nc2c(cnn2C2CCOCC2)c(=O)[nH]1`, the “activity change, negative = cytotoxicity” value was -19.1%.
With `CC1=C(CO)C(=O)O[C@@H]([C@@H](C)[C@H]2CC[C@H]3[C@@H]4C[C@H]5O[C@]56[C@@H](O)C=CC(=O)[C@]6(C)[C@H]4CC[C@]23C)C1` the Potency was 2520 nM (active).
With `CC(=O)NC1C(OC(C)(C)C2CCC3(C)C=C(C4CCC5C4(C)CC(O)C4OC(C(C)(C)O)CCC45C)CCC3O2)OC(CO)C(O)C1O` (centres undefined) the “activity change, negative = cytotoxicity” value was 3.65% [at 17.3 µM].
For `O=C(/C=C/c1ccc(O)cc1)N[C@@H](Cc1ccc(O)cc1)C(=O)O`, the “outcome” value was “inactive”.
For `C=CC(=O)Nc1cccc(Nc2nc(Nc3ccc(N4CCN(C(C)=O)CC4)cc3OC)ncc2C(F)(F)F)c1`, the Potency was 20600 nM (active).
For `COc1ccc(-c2cnc(-c3cccc4c3-c3ccccc3C4=O)o2)cc1`, the Potency was 89.3 nM (active).
With `C/C=C(\C)C(=O)O[C@@H]1CC2[C@@H](CC=C3C[C@@H](O[C@H]4C[C@H](OC)[C@H](O[C@H]5C[C@H](OC)[C@H](O[C@@H]6O[C@H](C)[C@@H](O[C@H]7C[C@H](OC)[C@H](O[C@@H]8O[C@H](CO)[C@@H](O)[C@H](O)[C@H]8O)[C@@H](C)O7)[C@H](OC)[C@H]6O)[C@@H](C)O5)[C@@H](C)O4)CC[C@@]32C)[C@@]2(O)CC[C@H](C(C)=O)[C@@]12C` (some centres undefined) the outcome was “inactive [at 9.29 µM]”.
With `C[C@H](C/C=C/C(C)(C)O)[C@H]1CC[C@@]2(C)[C@@H]3[C@@H](O[C@@H]4O[C@H](CO)[C@@H](O)[C@H](O)[C@H]4O)C=C4C(CC[C@H](O)C4(C)C)[C@]3(C=O)CC[C@]12C` (some centres undefined) the “activity change, negative = cytotoxicity” value was 9.56% [at 17.3 µM].
For `O=C(/C=C/c1ccc(O)cc1)OC1[C@H](O)CC(O)(C(=O)O)C[C@H]1O` (some centres undefined), the “activity change, negative = cytotoxicity” value was 2.39%.
For `O=C(Nc1ccccc1)N1CCN(Cc2ccc3ccccc3n2)CC1`, the “activity change, negative = cytotoxicity” value was -11.9%.
For `C/C=C1\[C@H](O[C@@H]2O[C@H](CO)[C@@H](O)[C@H](O)[C@H]2O)OC=C(C(=O)OC)[C@H]1CC(=O)OC[C@H]1O[C@@H](OCCc2ccc(O)cc2)[C@H](O)[C@@H](O)[C@@H]1O`, the “activity change, negative = cytotoxicity” value was -0.742% [at 17.3 µM].
`C/C=C(\C)C(=O)OCC1OC(OC2OC(COC(=O)/C(C)=C/C)C(OC3OC(CO)C(OC(=O)/C(C)=C/C)C(OC(=O)/C(C)=C/C)C3O)C(O)C2O)C(O)C(O)C1OC1OC(CO)C(OC(=O)/C(C)=C/C)C(OC(=O)/C(C)=C/C)C1O` (centres undefined) gave an activity change, negative = cytotoxicity of 8.2% [at 9.29 µM].

Source: PubChem BioAssay (NCATS)
% is set by controls: 0 for no effect and ±100 for the full control effect; potency is the fitted concentration of half-maximal effect.
